# Results from PubChem BioAssay (NCATS).
# Records with an inconclusive call do not appear. Entries that show only a call come without a potency. Active and inactive are the calls of the source. Unless noted, the call rests on the fitted dose curve; in most records, active means well fitted curve in the direction sought with a large enough effect; inconclusive means small, poorly fitted or top-dose-only effect, or another doubt; inactive means no such curve, though single readings can be large; an effect the other way counts as inactive or inconclusive.
# How the values were obtained:
# [1] = target: Beta-2 adrenergic receptor (Homo sapiens) (UniProt P07550); assay: qHTS validation assay of beta-arrestin-biased ligands of beta2-adrenergic receptor (AID 485366)
# Summary of the method: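 Compound series up to 46 microM applied to beta2-AR/beta-arrestin Tango cells, 18 hr, 37 degrees C, 5% CO2. Read-out: tTA-driven luciferase luminescence, converted to %Activity; concentration-response curves assigned curve classes.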
# [2] = Quantitative high throughput screen for delayed death inhibitors of the malarial parasite plastid, 96 hour incubation (AID 488745); further: series mostly up to about 29 µM; nearly all actives have a fitted effect of over 70% in size
# Summary of the method: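 Two-generation (96 h) exposure of luciferase-reporter P. falciparum in erythrocytes, 2% hematocrit, 0.1% parasitemia final, 37 C, 5% CO2, RPMI 1640 with 0.5% Albumax. Growth inhibition scored by reduced luminescence.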
# [3] = Quantitative high throughput screen for delayed death inhibitors of the malarial parasite plastid, 48 hour incubation (AID 488752); further: nearly all actives have a fitted effect of over 65% in size
# Summary of the method: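 Cultures: infected erythrocytes at final 2% hematocrit and 0.1% parasitemia in Albumax-supplemented RPMI. Parasites express integrated firefly luciferase. Incubation with compound lasts 48 h before luminescent detection of remaining reporter activity.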
# [4] = target: Thioredoxin reductase 1, cytoplasmic (Rattus norvegicus) (UniProt O89049); assay: qHTS Assay for Substrates of Mammalian Selenoprotein Thioredoxin Reductase 1 (TrxR1) (AID 488772);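 further: series mostly up to about 57 µM; a drop in NADPH fluorescence below the no-compound background marks a TrxR1 substrate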
# Summary of the method: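 In this dual-purpose format, potential substrates are identified from the first fluorescence read after selenite addition, not from the 8-minute delta. Rat enzyme is preincubated with NADPH and then with compound at ~22 deg C.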
# [5] = target: Thioredoxin reductase 1, cytoplasmic (Rattus norvegicus) (UniProt O89049); assay: qHTS Assay for Inhibitors of Mammalian Selenoprotein Thioredoxin Reductase 1 (TrxR1) (AID 488773); conditions: Potency: inhibition; further: nearly all actives have a fitted effect of over 40% in size; further: potency means the concentration at half of the fitted maximal effect
# Summary of the method: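 Inhibition is scored from the loss of NADPH fluorescence between first and last reads of an 8-min kinetic run. Selenite (400 uM) was the substrate, added after 15 min compound preincubation at room temperature.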
# [6] = target: Flap endonuclease 1 (Homo sapiens) (UniProt P39748); assay: qHTS Validation Assay for the Inhibitors of Human Flap endonuclease 1 (FEN1) (AID 488816); further: potency means the concentration at half of the fitted maximal effect
# Summary of the method: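 qHTS format: compounds and 10 nM FEN1 incubated 15 min at room temperature before adding 50 nM substrate. Cleavage followed by reads at 0 and 15 min; normalized data fitted to a four-parameter Hill curve.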
# [7] = target: M-phase phosphoprotein 8 (Homo sapiens) (UniProt Q99549); assay: qHTS Validation Assay for Inhibitors for MPP8 Chromodomain Interactions with Methylated Histone Tails (AID 488949); further: nearly all actives have a fitted effect of over 55% in size; further: potency means the concentration at half of the fitted maximal effect
# Summary of the method: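 AlphaScreen read-out: streptavidin donor and nickel chelate acceptor beads (final 10 ug/mL), 30 min in the dark at RT. Complex of 50 nM MPP8 and 50 nM b-H3(1-18)K9me3 peptide had been exposed to compounds for 30 min beforehand.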
# [8] = target: Chromobox protein homolog 1 (Homo sapiens) (UniProt P83916); assay: qHTS Validation Assay for Inhibitors of HP1-beta Chromodomain Interactions with Methylated Histone Tails (AID 488953); further: nearly all actives have a fitted effect of over 50% in size; further: potency means the concentration at half of the fitted maximal effect
# Summary of the method: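 Compounds pinned into a preassembled complex of HP1-beta and trimethyl-K9 histone H3(1-18) biotin peptide (50 nM each; PBS pH 7.4, 0.01% Tween-20). After 30 min, bead-based AlphaScreen detection followed.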
# [9] = target: Methanococcus maripaludis chaperonin (MmCpn) (UniProt Q6LX38); assay: High-Throughput Screening for Modulators of Cytosolic Chaperonin Activity: MmCpn Primary Screen (AID 488978);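 further: 50 nM MmCpn enzyme hydrolysing 30 µM ATP at 37 °C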
# Summary of the method: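 ADP formation read by HTRF Transcreener, 665/590 nm emission after 320 nm excitation. Enzyme: archaeal chaperonin at 50 nM final; substrate ATP 30 uM final; 10 min, 37C, after 5 min compound preincubation at RT.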
# [10] = target: Transient receptor potential cation channel subfamily V member 1 (Homo sapiens) (UniProt Q8NER1); assay: HTS Assay for Compounds that Act as Enhancers of the Vanilloid Receptor 1 (AID 488979)
# Summary of the method: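 Calcium influx kinetics via Fluo-8 (480/520 nm) in TRPV1-expressing cells, 2000/well cultured overnight at 35.5C. Compound-alone read 3 min (agonist phase), followed by EC20 capsaicin challenge for 2 min (enhancer phase).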
# [11] = target: Thyrotropin receptor (Homo sapiens) (UniProt P16473); assay: qHTS Assay for Antagonists of the Thyroid Stimulating Hormone Receptor (AID 488980); further: series mostly up to about 58 µM
# Summary of the method: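 TSHR-HEK293 cells; 70 uM RO 20-1724 PDE inhibitor; compound + EC80 TSH (4 nM final); anti-cAMP cryptate antibody/cAMP-d2 in lysis buffer, 30 min RT; HTRF 665/620 nm read.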
# [12] = target: D(1A) dopamine receptor (Homo sapiens) (UniProt P21728); assay: HTS Assay for Allosteric Agonists of the Human D1 Dopamine Receptor: Primary Screen for Agonists (AID 488981); further: potency means the concentration at half of the fitted maximal effect
# Summary of the method: (§1)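 Calcium flux in an inducible, force-coupled HEK293 Trex D1 line (overnight at 30 C): agonist mode is the 180 s kinetic read after compound; potentiator mode is the following 180 s read after dopamine at EC20.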
# [13] = target: D(1A) dopamine receptor (Homo sapiens) (UniProt P21728); assay: HTS Assay for Allosteric Agonists of the Human D1 Dopamine Receptor: Primary Screen for Potentiators (AID 488982)
# Summary of the method: as §1
# [14] = target: D(1A) dopamine receptor (Homo sapiens) (UniProt P21728); assay: HTS Assay for Allosteric Agonists of the Human D1 Dopamine Receptor: Primary Screen for Antagonists (AID 488983);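 further: calcium flux response to an EC80 dopamine challenge measured with no-wash dye; nearly all actives have a fitted effect of over 65% in size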; further: potency means the concentration at half of the fitted maximal effect
# Summary of the method: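 In this primary screen, compounds are applied to calcium-dye-loaded HEK293 T-REx cells with force-coupled D1 expression induced overnight at 30 C. An EC80 of dopamine follows the 180 s compound phase, and calcium is monitored for a further 180 s.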
# [15] = Validation screen for small molecules that induce genotoxicity in human embryonic kidney (HEK293T) cells expressing luciferase-tagged ELG1 (AID 493106)
# Summary of the method: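 In this validation screen, increased ELG1-luciferase signal flags compounds causing genetic stress. HEK293T reporter cells are treated 16 hr (37 °C, 5% CO2), developed with ONE-Glo for 30 min at room temperature, and imaged on a CCD-based reader.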
# [16] = target: ATPase family AAA domain-containing protein 5 (Homo sapiens) (UniProt Q96QE3); assay: Validation screen for small molecules that inhibit ELG1-dependent DNA repair in human embryonic kidney (HEK293T) cells expressing luciferase-tagged ELG1 (AID 493107);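 further: cells co-treated with the DNA-damaging agent 5-fluorouridine alongside compound; series mostly up to about 46 µM; inhibitors lower the ELG1-luciferase luminescence signal; nearly all actives have a fitted effect of over 70% in size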
# Summary of the method: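 Compounds reducing 5-fluorouridine-driven ELG1-luciferase signal in HEK293T cells were scored; exposure lasted 16 hr at 37 °C with luminescence detected via ONE-Glo.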
# [17] = target: Thyrotropin-releasing hormone receptor (Homo sapiens) (UniProt P34981); assay: qHTS for Small Molecule Agonists and Allosteric Enhancers of Human TRH Receptor: Validation Screen for Agonists (AID 493127;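 active means calcium activation more than 3 SD above the typical response in the agonist read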;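 further: intracellular calcium rise by fluo-8 fluorescence before TRH EC20 addition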); conditions: TRH receptor agonist cell assay; at 2 µM; stronger effect = higher value
# Summary of the method: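 Kinetic fluorescence assay of agonist-induced calcium release: overnight-plated TRHR cells, room-temperature fluo-8 loading, baseline then compound addition with per-second reads.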
# [18] = Nrf2 qHTS screen for inhibitors: Validation (AID 493153; active means well fitted inhibition curve with a large enough effect in the main read-out, with a control signal flat, not every such curve was filed as active); conditions: viability change: measured here: cytotoxicity max response
# Summary of the method: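 In this counterscreened reporter format, each well gives two signals: CellTiter-Fluor fluorescence for cytotoxicity and ARE-luciferase luminescence for Nrf2 function. A549 ARE_Fluc cells in 5% FBS OPTI-MEM were exposed to compound titrations for 18-24 h.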
# [19] = target: ATP-dependent 6-phosphofructokinase (Trypanosoma brucei brucei) (UniProt O15648); assay: qHTS Assay to Find Inhibitors of T. brucei phosphofructokinase: hit validation (AID 492961);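 further: luminescence reports ADP formed as PFK phosphorylates fructose-6-phosphate with ATP; series mostly up to about 51 µM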
# Summary of the method: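 ADP-Glo luminescence read-out of ADP formed by 1.25 nM PFK from 0.1 mM ATP and 0.5 mM F6P (TEA pH 8.0, 45 min, RT). Compounds titrated; activity normalized to no-enzyme and full-enzyme controls.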
# Sequence of Chromobox protein homolog 1 (Homo sapiens) (P83916 whole entry, looked up): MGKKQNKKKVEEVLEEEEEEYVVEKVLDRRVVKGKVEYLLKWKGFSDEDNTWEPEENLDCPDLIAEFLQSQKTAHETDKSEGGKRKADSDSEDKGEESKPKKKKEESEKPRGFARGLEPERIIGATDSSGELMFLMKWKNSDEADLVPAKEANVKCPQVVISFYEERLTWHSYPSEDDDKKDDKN
# Sequence of Flap endonuclease 1 (Homo sapiens) (P39748 whole entry, looked up): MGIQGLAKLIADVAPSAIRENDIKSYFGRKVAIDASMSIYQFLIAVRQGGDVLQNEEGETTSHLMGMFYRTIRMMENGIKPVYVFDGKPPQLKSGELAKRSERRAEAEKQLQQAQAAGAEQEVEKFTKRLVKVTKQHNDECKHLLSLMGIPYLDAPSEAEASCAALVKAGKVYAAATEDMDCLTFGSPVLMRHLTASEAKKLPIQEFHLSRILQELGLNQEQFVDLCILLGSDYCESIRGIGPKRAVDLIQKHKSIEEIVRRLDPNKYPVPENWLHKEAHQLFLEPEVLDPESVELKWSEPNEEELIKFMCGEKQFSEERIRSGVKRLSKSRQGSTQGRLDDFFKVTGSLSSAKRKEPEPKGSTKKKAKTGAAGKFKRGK
# Sequence of Beta-2 adrenergic receptor (Homo sapiens) (P07550 whole entry, looked up): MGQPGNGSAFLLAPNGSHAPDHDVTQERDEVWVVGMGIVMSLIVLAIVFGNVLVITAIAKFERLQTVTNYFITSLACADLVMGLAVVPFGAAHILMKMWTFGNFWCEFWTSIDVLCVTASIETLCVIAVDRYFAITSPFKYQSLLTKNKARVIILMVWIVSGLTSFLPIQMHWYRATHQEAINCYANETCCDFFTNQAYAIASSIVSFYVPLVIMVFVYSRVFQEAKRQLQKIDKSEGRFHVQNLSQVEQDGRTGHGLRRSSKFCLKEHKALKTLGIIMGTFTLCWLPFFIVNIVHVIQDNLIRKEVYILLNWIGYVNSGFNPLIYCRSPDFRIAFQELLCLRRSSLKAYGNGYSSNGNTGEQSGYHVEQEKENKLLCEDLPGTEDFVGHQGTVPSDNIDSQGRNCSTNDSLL
# Sequence of Thioredoxin reductase 1, cytoplasmic (Rattus norvegicus) (O89049 whole entry, looked up): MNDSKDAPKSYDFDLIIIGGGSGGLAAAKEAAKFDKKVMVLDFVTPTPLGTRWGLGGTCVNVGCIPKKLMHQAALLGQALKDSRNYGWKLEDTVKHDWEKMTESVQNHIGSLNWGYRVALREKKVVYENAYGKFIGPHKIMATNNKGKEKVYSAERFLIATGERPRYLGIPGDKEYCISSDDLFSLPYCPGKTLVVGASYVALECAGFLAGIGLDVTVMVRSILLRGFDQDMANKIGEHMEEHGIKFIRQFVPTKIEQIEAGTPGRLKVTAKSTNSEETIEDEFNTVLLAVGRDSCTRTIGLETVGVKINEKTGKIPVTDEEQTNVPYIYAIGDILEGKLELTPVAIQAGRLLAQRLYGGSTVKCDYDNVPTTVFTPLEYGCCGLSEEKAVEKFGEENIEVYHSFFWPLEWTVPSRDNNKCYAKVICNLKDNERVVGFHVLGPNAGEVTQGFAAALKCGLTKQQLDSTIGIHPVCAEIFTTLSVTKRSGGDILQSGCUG
# Sequence of ATP-dependent 6-phosphofructokinase (Trypanosoma brucei brucei) (O15648 whole entry, looked up): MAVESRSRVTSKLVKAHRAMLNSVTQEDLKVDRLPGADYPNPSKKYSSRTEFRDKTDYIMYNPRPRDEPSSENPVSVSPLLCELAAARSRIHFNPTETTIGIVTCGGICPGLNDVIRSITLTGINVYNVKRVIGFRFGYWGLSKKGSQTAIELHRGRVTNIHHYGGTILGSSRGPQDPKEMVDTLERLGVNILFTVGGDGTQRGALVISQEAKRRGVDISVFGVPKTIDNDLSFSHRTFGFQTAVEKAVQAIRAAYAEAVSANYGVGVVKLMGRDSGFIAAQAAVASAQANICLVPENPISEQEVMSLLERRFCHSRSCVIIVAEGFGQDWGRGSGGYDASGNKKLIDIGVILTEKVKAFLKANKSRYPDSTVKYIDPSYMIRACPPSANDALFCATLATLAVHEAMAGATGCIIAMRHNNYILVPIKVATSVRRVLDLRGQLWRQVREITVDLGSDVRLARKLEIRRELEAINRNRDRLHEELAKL
# Sequence of ATPase family AAA domain-containing protein 5 (Homo sapiens) (Q96QE3 whole entry, looked up, the tested form may be a part): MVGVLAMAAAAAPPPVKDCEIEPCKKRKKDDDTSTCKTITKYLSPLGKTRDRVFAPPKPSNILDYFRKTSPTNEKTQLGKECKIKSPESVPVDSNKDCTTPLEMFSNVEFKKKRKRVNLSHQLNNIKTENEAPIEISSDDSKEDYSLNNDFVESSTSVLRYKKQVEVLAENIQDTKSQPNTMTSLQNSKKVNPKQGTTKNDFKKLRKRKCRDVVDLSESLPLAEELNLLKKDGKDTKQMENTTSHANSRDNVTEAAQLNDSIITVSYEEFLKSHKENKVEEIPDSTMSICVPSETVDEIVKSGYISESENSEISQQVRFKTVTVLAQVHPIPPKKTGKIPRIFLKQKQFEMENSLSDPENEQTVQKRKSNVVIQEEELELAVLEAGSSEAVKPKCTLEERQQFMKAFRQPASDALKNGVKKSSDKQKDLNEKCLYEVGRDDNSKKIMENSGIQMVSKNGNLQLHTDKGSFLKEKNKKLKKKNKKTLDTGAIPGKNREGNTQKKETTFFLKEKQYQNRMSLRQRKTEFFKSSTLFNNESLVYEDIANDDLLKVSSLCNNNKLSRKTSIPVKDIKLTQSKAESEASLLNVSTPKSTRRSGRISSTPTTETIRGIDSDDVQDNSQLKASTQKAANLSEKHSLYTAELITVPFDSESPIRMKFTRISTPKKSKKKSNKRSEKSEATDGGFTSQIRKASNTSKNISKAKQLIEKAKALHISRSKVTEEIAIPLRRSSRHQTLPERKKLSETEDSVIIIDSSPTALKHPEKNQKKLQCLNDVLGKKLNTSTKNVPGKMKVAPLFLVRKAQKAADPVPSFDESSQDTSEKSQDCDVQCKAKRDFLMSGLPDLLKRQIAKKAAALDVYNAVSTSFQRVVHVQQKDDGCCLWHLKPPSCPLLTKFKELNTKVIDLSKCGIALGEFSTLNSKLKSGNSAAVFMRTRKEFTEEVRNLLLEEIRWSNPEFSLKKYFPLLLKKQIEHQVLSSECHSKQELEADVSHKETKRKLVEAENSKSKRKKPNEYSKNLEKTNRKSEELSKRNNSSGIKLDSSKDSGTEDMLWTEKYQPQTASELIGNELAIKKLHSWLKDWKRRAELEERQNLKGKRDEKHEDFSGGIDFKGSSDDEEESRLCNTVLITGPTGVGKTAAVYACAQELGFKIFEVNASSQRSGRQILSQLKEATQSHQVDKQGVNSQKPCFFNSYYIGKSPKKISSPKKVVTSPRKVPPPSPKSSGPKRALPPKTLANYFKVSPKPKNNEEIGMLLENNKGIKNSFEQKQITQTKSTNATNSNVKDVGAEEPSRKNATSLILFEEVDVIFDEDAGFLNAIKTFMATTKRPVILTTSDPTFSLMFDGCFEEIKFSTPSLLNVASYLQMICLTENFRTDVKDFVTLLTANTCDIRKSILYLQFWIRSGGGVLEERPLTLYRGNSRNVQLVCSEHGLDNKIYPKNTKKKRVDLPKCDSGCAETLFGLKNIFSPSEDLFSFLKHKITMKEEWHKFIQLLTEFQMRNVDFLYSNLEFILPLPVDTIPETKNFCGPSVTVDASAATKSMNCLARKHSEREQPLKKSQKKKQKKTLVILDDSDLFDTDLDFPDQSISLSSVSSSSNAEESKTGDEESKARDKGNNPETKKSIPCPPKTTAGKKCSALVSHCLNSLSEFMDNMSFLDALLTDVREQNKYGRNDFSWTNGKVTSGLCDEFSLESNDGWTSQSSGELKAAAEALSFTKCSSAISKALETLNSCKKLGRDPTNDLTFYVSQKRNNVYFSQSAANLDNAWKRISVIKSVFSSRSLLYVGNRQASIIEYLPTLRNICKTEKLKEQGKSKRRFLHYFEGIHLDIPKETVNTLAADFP
# Sequence of Thyrotropin-releasing hormone receptor (Homo sapiens) (P34981 whole entry, looked up): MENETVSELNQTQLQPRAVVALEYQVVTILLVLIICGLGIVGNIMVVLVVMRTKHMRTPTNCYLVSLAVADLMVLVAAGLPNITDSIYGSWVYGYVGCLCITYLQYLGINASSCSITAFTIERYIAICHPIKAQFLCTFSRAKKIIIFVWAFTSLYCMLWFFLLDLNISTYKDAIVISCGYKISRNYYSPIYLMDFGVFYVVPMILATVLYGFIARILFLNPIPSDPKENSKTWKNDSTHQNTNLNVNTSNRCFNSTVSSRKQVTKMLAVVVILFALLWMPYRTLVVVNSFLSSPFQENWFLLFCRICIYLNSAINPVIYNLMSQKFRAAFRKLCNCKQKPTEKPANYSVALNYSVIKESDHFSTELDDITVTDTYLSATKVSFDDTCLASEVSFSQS
# Sequence of D(1A) dopamine receptor (Homo sapiens) (P21728 whole entry, looked up): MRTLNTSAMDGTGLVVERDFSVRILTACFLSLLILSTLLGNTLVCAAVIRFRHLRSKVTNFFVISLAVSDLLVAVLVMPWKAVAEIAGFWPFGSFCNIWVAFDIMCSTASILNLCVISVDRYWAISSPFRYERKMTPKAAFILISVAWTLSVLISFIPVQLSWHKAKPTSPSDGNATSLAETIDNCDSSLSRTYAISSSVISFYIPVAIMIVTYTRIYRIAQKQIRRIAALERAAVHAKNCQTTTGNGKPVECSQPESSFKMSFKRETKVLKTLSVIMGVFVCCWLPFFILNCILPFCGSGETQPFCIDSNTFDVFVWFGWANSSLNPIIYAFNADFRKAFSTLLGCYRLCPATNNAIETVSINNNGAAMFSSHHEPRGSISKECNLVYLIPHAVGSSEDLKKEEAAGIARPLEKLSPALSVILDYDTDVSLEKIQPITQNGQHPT
SMILES,outcome [1],Potency [2],Potency [3],outcome [4],Potency [5],Potency [6],Potency [7],Potency [8],outcome [9],outcome [10],outcome [11],Potency [12],outcome [13],Potency [14],outcome [15],Potency [16],activation [17],outcome [18],viability change [18] [%],Potency [19]
NCCc1c[nH]c2ccc(O)cc12,inactive,inactive,inactive,inactive,inactive,inactive,inactive,inactive,inactive,inactive,inactive,inactive,inactive,inactive,inactive,inactive,1.44% (inactive),inactive,0.321,
Clc1cnc(Oc2ccc(Oc3ncc(Cl)cc3Cl)cc2)c(Cl)c1,inactive,inactive,inactive,inactive,inactive,inactive,inactive,inactive,inactive,inactive,inactive,inactive,inactive,inactive,inactive,inactive,,inactive,3.25,
CNCCc1ccc(O)c(O)c1,inactive,inactive,inactive,inactive,13400 nM (active),2990 nM (active),inactive,,inactive,inactive,inactive,282 nM (active),inactive,251 nM (active),inactive,inactive,-0.25% (inactive),inactive,0.688,
CCCN(CCC)[C@@H]1CCc2ccc(O)cc2C1,inactive,inactive,inactive,inactive,inactive,inactive,inactive,inactive,inactive,inactive,inactive,inactive,inactive,10000 nM (active),inactive,inactive,0.938% (inactive),inactive,2.19,
Cc1nc(-c2ccc(-c3ccc(C(=O)N4CCc5cc6c(cc54)C4(CCN(C)CC4)CO6)cc3)c(C)c2)no1,,,,,,,11200 nM (active),,,inactive,inactive,,,,,,1.44% (inactive),,,
O=[N+]([O-])c1ccc([As](=O)(O)O)cc1,,,,,,,,,,,,,,,,,,,,inactive
CCn1cc(C(=O)O)c(=O)c2cc3c(cc21)OCO3,,,,inactive,,,,6.7 nM (active),,,,,,,,,,,,
Cc1c(C(=O)c2cccc3ccccc23)c2cccc3c2n1[C@H](CN1CCOCC1)CO3,inactive,,,inactive,inactive,inactive,inactive,6 nM (active),,inactive,inactive,inactive,,inactive,inactive,,-3.25% (inactive),,,
CC(Cc1ccc(O)cc1)NCC(O)c1cc(O)cc(O)c1 (configuration not stated),,inactive,inactive,inactive,inactive,,inactive,inactive,inactive,inactive,inactive,inactive,inactive,inactive,inactive,inactive,0.688% (inactive),inactive,-4.39,
CCCCCCCCCC(CC)c1ccc(S(=O)(=O)O)cc1 (configuration not stated),,,,,,,,,,,,,,,,,,,,inactive
Cc1ccc(Cl)c(O)c1,,,,,,,,,,,,,,,,,,,,inactive
